Where “and” joins values, the source holds several entries; their conditions need not be identical. Identical values can stand only once. The campaign covered roughly 290,000 compounds. About 230 (0.079%) were called active. The sample holds actives, similar compounds and a random draw of the others, so the mix is not that of the screen. Unmarked numbers belong to inactive results. No stated cut-off is given here; in the data, active means inhibition above about 40%; inactive means the rest.

The target in this assay is Cyclic GMP-AMP synthase (Homo sapiens) (UniProt Q8N884). The assay can be described thus: Biochemical Kinase-Glo luminescence primary assay, human cyclic GMP-AMP synthase inhibition (AID 1259398).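 Further: 0% = vehicle reaction and 100% = reaction without DNA for no activity.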 The following applies: recombinant h-cGAS, ATP depletion, at 12.5 µM, stronger effect = higher value. In general terms: Kinase-Glo reads ATP consumption through a luciferase reaction.
Cyclic GMP-AMP synthase (Homo sapiens), sequence (Q8N884 whole entry, looked up): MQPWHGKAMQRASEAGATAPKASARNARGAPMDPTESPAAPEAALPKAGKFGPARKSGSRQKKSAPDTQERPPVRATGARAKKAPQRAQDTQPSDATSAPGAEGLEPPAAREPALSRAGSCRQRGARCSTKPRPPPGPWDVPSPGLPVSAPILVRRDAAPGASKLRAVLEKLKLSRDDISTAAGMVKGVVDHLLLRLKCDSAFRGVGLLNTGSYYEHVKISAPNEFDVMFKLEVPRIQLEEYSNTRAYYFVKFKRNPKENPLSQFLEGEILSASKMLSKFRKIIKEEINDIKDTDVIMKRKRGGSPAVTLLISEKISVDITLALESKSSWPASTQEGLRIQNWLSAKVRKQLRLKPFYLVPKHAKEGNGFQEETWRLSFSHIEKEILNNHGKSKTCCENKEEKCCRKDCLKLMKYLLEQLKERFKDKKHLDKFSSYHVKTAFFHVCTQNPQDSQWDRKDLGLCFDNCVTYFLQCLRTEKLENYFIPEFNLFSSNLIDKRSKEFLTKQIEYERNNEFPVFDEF
In general, inhibition refers to the change of the read-out against control, counted positive when it falls. As to `CC(C)CSc1nc2c(c(=O)n(C)c(=O)n2C)n1CC=Cc1ccccc1`, the inhibition was -0.843%. The same measure for `COCC(=O)Nc1ccccc1C(=O)N1CC(C)CC(C)C1` (stereo not drawn): -11.9%; for `C[N+](C)(CCCCCC[N+](C)(C)CCCN1C(=O)c2cccc3cccc(c23)C1=O)CCCN1C(=O)c2cccc3cccc(c23)C1=O`: 90.3% (active).

Take `Cc1ccnc2nc(C(=O)N3CCCC3CN3CCCC3)nn12` (stereo not drawn): the inhibition was -10.3%. The same measure for `CN1CCN(C(=O)c2cc(COc3ccc(-n4cncn4)cc3)on2)CC1c1ccccc1` (stereo not drawn): -7.12% and -3.64%; for `Cc1ccc(CN(CCc2c[nH]c3ccccc23)C(=O)CN(C(=O)c2ccc([N+](=O)[O-])cc2)C(C)C)cc1`: -6.46%. Turning to `Cc1cccc(Cn2cccc2CN(Cc2ccc(F)cc2)C2CCCCC2)c1`, the inhibition was -1.66%. For `CS(=O)(=O)c1ccc(Oc2ccc3sc(=O)oc3c2)c([N+](=O)[O-])c1`, the inhibition is -8.14%. For `COc1cccc(CN2CCC(C(=O)NC(c3cccc(OC)c3)c3ccccn3)CC2)c1` (stereo not drawn), the inhibition is -3.62%. In the case of `Cn1c(=O)[nH]c(=O)c2c1nc(N1CCN(Cc3ccccc3)CC1)n2Cc1cccc(Cl)c1`, the inhibition is -7.67%. For the compound `Cc1cccc(-n2ccc3nc(N4CCCCC4)ncc3c2=O)c1`, the inhibition is -4.1%. Take `N#CC1C(=N)SC(=N)C(C#N)C1c1ccnc2ccccc12` (stereo not drawn): the inhibition was -1.27%. The same measure for `CC(C)(C)c1cc2nc(-c3ccccc3)cc(C(=O)NC3CCCCNC3=O)n2n1` (stereo not drawn): 1.91% and -3.83%; for `COc1ccccc1OC1CN(Cc2cc(C)[nH]n2)C1`: -4.73%; for `CC(=O)N1CCN(C(=O)COC(=O)c2ccc3ccccc3c2O)CC1`: -3.7%. The value for `COc1cc(=O)n(-c2ccccc2C)nc1C(=O)NC(c1ccccc1)c1ccccc1` was -0.757%; that for `COC[C@@H]1CCCN1C(=O)c1ccc(-n2nc(-c3cccc(Cl)c3)cc2N)cc1` was 2.07%. The same measure for `CC(NC(=O)c1ccc(Br)cc1F)C(=O)N1CCOCC1` (stereo not drawn): -5.97%. On to `O=C(Cc1csc(SCC(=O)c2ccccc2)n1)NCCC1=CCCCC1`, for which the inhibition is 7.3%. The same measure for `Cc1cc(NC(=O)Cc2cccs2)n(-c2nc(-c3cccs3)cs2)n1`: -2.04%. As to `O=S1(=O)N=C(Nc2ccccc2Cl)c2ccccc21`, the inhibition is -4.92%. The same measure for `N#CC(=C1NS(=O)(=O)c2ccccc21)c1nc2ccccc2n1Cc1ccccc1`: -6.01%; for `CCc1cnc2c(c1SCc1cccc(C(F)(F)F)c1)c(=O)n(C)c(=O)n2C`: -9.29%; for `CCOC(=O)c1ccc(NC(=O)Cn2c(-c3nnc(C(C)C)o3)cc3ccccc32)cc1`: -1.71%. The same measure for `CS(=O)(=O)c1cccc2sc(Cl)nc12`: -7.81%; for `Cc1ccc(S(=O)(=O)NCc2ccc3c(c2)OCO3)c(C)c1C`: -9.87%. The same measure for `CC1(C)C(c2ccc(Cl)cc2)=[N+]([O-])C(C)(C)C(c2ccc(Cl)cc2)=[N+]1[O-]`: -4.69%; for `Cc1noc(C)c1CN1CCN2C=C(C(=O)NC3CCc4ccccc43)OC2=NC1=O` (stereo not drawn): -7.38%; for `CC(C)CNC(=O)c1c(O)nc2sccn2c1=O`: -9.43%. For `Cc1cc(C)n(CC2CCN(C(=O)C3CCN(S(C)(=O)=O)CC3)CC2)n1`, the inhibition was -9.09%. The value for `C=CCNCc1cnc(S(=O)(=O)Cc2ccc(F)cc2)n1C(C)C` was -5.49%; that for `CC(C)CC(CNc1ccc(S(=O)(=O)N2CCCCC2)cc1[N+](=O)[O-])N1CCOCC1` (stereo not drawn) was -5.16%; that for `CCC(C)(C)NC(=O)[C@H](CC(C)C)N1CC[C@@]2(CCCN2C(=O)CCC(C)=O)C1=O` was 0.355%.

Consider `c1ccc(Cc2nn3c(Cn4cnc5ccccc54)nnc3s2)cc1`, for which the inhibition is -1.85%.

With `Cc1cc(C(=O)O)ccc1S(=O)(=O)N(C)c1cc(F)ccc1F`, the inhibition was -8.29%. With `Cc1ccc(S(=O)(=O)N2CCCC2c2nc3ccccc3[nH]2)c(C)c1` (stereo not drawn), the inhibition is -4.68%.

For `O=C(CCSCc1ccccn1)NCc1ccc(Br)s1`, the inhibition was -8.25%.

Regarding `CCCCC(=O)N(C)c1c(C)nc2ccc(C(=O)NCCCN3CCCC3=O)cn12`, the inhibition is -4.09%. In the case of `Cn1c(CC2CCNCC2)nnc1SCc1noc(C2CCCO2)n1` (stereo not drawn), the inhibition was -3.73%.

Take `N#CC1C(=N)SC(=N)C(C#N)C1c1cccc(O)c1` (stereo not drawn): the inhibition is 65.3% (active).

`CN(C)c1ccc(N2CC(=O)C(c3nc(-c4cccc(Cl)c4)cs3)C2=N)cc1` (stereo not drawn): the inhibition is 148% (active).

For `NS(=O)(=O)c1ccc(CNc2ccc3ncc(-c4ccc(Oc5ccccc5)cc4)n3n2)cc1`, the inhibition was -8.75%. The same measure for `N#Cc1ccsc1NC(=O)c1cc(Cl)c2c(c1)OCO2`: 0.691%.

The values are drawn from PubChem BioAssay AID1259398 (Fisher Drug Discovery Resource Center, 2018).
